The values that follow come from PubChem BioAssay (NCATS).

The structures appear in SMILES notation. Results filed as inconclusive are left out. Values without a mark were called inactive. The source made the active and inactive calls. Calls follow the shape of the dose curve; as a rule, active = well fitted inhibition curve with a large enough effect; inconclusive = small, poorly fitted or top-dose-only effect; inactive = flat fitted curve, though single readings scatter.
Potency is read from the fitted curve at half-maximal effect.

The test system of one assay is DFO2036. In words: qHTS profiling for inhibitors of Plasmodium falciparum proliferation (AID 504749). Also: nearly all actives have a fitted effect of over 60% in size.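 As to activity, negative = inhibition: 0% = DMSO vehicle and full inhibition = artemisinin control.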 As to conditions: P. falciparum in erythrocytes, SYBR Green DNA, 72 h; series mostly up to 12.8 µM; activity, negative = inhibition: at the top concentration. The essentials:
(§1)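 SYBR Green fluorescence of parasite DNA, read after lysis and overnight dark incubation, measured growth over 72 h in erythrocyte culture at 0.3% parasitemia and 2.5% hematocrit. Data normalised to DMSO and 0.29 uM artemisinin, with plate-drift correction.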
With `CCO[C@H]1O[C@@H]([C@H](COCc2ccccc2)OCc2ccccc2)[C@@H](OCc2ccccc2)[C@H]1O`, the “activity, negative = inhibition” value is -0.38%.
With `COc1cc(N[C@@H](C)CCCN)c2ncccc2c1`, the Potency was 3.55 µM (active).
Still for that read-out and setting: for `C=Cc1c(C)c2cc3nc(cc4[nH]c(cc5nc(cc1[nH]2)C(C)=C5CCC(=O)O)c(CCC(=O)OC)c4C)[C@@]1(C)C3=CC=C(C(=O)OC)[C@H]1C(=O)OC` (tested in a mixture with another compound) the value was 11.2 µM (active).
For `O=C(OC[C@@H](O)CO)c1ccccc1Nc1ccnc2cc(Cl)ccc12`, the “activity, negative = inhibition” value is -1.77%.
The same measure, in the same setting: with `CO[C@]1(NC(=O)[C@H](C(=O)O)c2ccc(O)cc2)C(=O)N2C(C(=O)O)=C(CSc3nnnn3C)CO[C@H]21` the figure was 10.8%; with `COc1ccc2c(c1)N(C[C@@H](C)CN(C)C)c1ccccc1S2`, -0.393%; with `CCC(=O)[C@@]1(C)[C@H](C)C[C@@H]2[C@@H]3CCC4=CC(=O)C=C[C@@]4(C)[C@H]3[C@H](O)C[C@]21C`, 4.08%.
On the same count and under the same terms, for `CCC(C)(C)C(=O)O[C@@H]1C[C@H](C)C=C2C=C[C@H](C)[C@@H](CC[C@H]3C[C@@H](O)CC(=O)O3)[C@H]21` the value was 1.91%; for `CCN(CC)[C@@H](C)CN1c2ccccc2Sc2ccccc21`, -19.7%.
Regarding `CC=C(/C(=C/C)c1ccc(O)cc1)c1ccc(O)cc1`, the “activity, negative = inhibition” value was 2.36%.
On the same count and under the same terms, for `CC1(C)S[C@@H]2[C@H](NC(=O)[C@@H](N)c3ccccc3)C(=O)N2[C@H]1C(=O)O[C@H]1OC(=O)c2ccccc21` the value was 13%.

The next assay relates to DIV14. The assay is described as above. Conditions: P. falciparum in erythrocytes, SYBR Green DNA, 72 h; series mostly up to 12.8 µM; activity, negative = inhibition: at the top concentration. The essentials:
as §1
In the case of `COc1cc(N[C@@H](C)CCCN)c2ncccc2c1`, the Potency is 0.572 µM (active).
Same read-out and setting: for `C=Cc1c(C)c2cc3nc(cc4[nH]c(cc5nc(cc1[nH]2)C(C)=C5CCC(=O)O)c(CCC(=O)OC)c4C)[C@@]1(C)C3=CC=C(C(=O)OC)[C@H]1C(=O)OC` (tested in a mixture with another compound) the value was 8.49 µM (active).
`CO[C@]1(NC(=O)[C@H](C(=O)O)c2ccc(O)cc2)C(=O)N2C(C(=O)O)=C(CSc3nnnn3C)CO[C@H]21`: the “activity, negative = inhibition” value was 1.36%.
The same measure, in the same setting: for `CCC(=O)[C@@]1(C)[C@H](C)C[C@@H]2[C@@H]3CCC4=CC(=O)C=C[C@@]4(C)[C@H]3[C@H](O)C[C@]21C` the value was -12.5%.
Same read-out and setting: with `CCC(C)(C)C(=O)O[C@@H]1C[C@H](C)C=C2C=C[C@H](C)[C@@H](CC[C@H]3C[C@@H](O)CC(=O)O3)[C@H]21` the figure was -17.9%.
As to `COC(=O)[C@@H]1[C@@H]2C[C@H]3c4[nH]c5cc(OC)ccc5c4CCN3C[C@@H]2C[C@H](OC(=O)/C=C\c2cc(OC)c(OC)c(OC)c2)[C@H]1OC`, the Potency is 5.73 µM (active).
For `CC=C(/C(=C/C)c1ccc(O)cc1)c1ccc(O)cc1`, the “activity, negative = inhibition” value is -17.1%.
The same measure, in the same setting: for `CC1(C)S[C@@H]2[C@H](NC(=O)[C@@H](N)c3ccccc3)C(=O)N2[C@H]1C(=O)O[C@H]1OC(=O)c2ccccc21` the value was -7.21%.

For another assay, the system named is DIV17. The description is as above. Conditions: P. falciparum in erythrocytes, SYBR Green DNA, 72 h; series mostly up to 12.8 µM; activity, negative = inhibition: at the top concentration. The method in brief: as §1
In the case of `COc1cc(N[C@@H](C)CCCN)c2ncccc2c1`, the Potency was 0.642 µM (active).
The same measure, in the same setting: for `C=Cc1c(C)c2cc3nc(cc4[nH]c(cc5nc(cc1[nH]2)C(C)=C5CCC(=O)O)c(CCC(=O)OC)c4C)[C@@]1(C)C3=CC=C(C(=O)OC)[C@H]1C(=O)OC` (tested in a mixture with another compound) the value was 7.57 µM (active).
Regarding `CO[C@]1(NC(=O)[C@H](C(=O)O)c2ccc(O)cc2)C(=O)N2C(C(=O)O)=C(CSc3nnnn3C)CO[C@H]21`, the “activity, negative = inhibition” value was 6.14%.
Still for that read-out and setting: with `CCC(=O)[C@@]1(C)[C@H](C)C[C@@H]2[C@@H]3CCC4=CC(=O)C=C[C@@]4(C)[C@H]3[C@H](O)C[C@]21C` the figure was -6.67%; with `CCC(C)(C)C(=O)O[C@@H]1C[C@H](C)C=C2C=C[C@H](C)[C@@H](CC[C@H]3C[C@@H](O)CC(=O)O3)[C@H]21`, -17.7%.
On the same count and under the same terms, with `CC=C(/C(=C/C)c1ccc(O)cc1)c1ccc(O)cc1` the figure was -2.77%; with `CC1(C)S[C@@H]2[C@H](NC(=O)[C@@H](N)c3ccccc3)C(=O)N2[C@H]1C(=O)O[C@H]1OC(=O)c2ccccc21`, 6.31%.

The next assay deals with DIV30. Described as above. Conditions: P. falciparum in erythrocytes, SYBR Green DNA, 72 h; series mostly up to 12.8 µM; activity, negative = inhibition: at the top concentration. The essentials: as §1
`COc1cc(N[C@@H](C)CCCN)c2ncccc2c1`: the Potency is 2.03 µM (active).
For the compound `C=Cc1c(C)c2cc3nc(cc4[nH]c(cc5nc(cc1[nH]2)C(C)=C5CCC(=O)O)c(CCC(=O)OC)c4C)[C@@]1(C)C3=CC=C(C(=O)OC)[C@H]1C(=O)OC` (tested in a mixture with another compound), the “activity, negative = inhibition” value was -2.45% [at 28.7 µM].
Turning to `O=C(OC[C@@H](O)CO)c1ccccc1Nc1ccnc2cc(Cl)ccc12`, the “activity, negative = inhibition” value is -12.1%.
On to `CO[C@]1(NC(=O)[C@H](C(=O)O)c2ccc(O)cc2)C(=O)N2C(C(=O)O)=C(CSc3nnnn3C)CO[C@H]21`, for which the “activity, negative = inhibition” value was 3.09%.
On the same count and under the same terms, for `CCC(=O)[C@@]1(C)[C@H](C)C[C@@H]2[C@@H]3CCC4=CC(=O)C=C[C@@]4(C)[C@H]3[C@H](O)C[C@]21C` the value was 0.199%.
The same measure, in the same setting: for `CCC(C)(C)C(=O)O[C@@H]1C[C@H](C)C=C2C=C[C@H](C)[C@@H](CC[C@H]3C[C@@H](O)CC(=O)O3)[C@H]21` the value was -0.466%.
The same measure, in the same setting: with `CCN(CC)[C@@H](C)CN1c2ccccc2Sc2ccccc21` the figure was -16.5%.
For `COC(=O)[C@@H]1[C@@H]2C[C@H]3c4[nH]c5cc(OC)ccc5c4CCN3C[C@@H]2C[C@H](OC(=O)/C=C\c2cc(OC)c(OC)c(OC)c2)[C@H]1OC`, the Potency is 5.1 µM (active).
Regarding `CC=C(/C(=C/C)c1ccc(O)cc1)c1ccc(O)cc1`, the “activity, negative = inhibition” value is -14.5%.
Take `CC1(C)S[C@@H]2[C@H](NC(=O)[C@@H](N)c3ccccc3)C(=O)N2[C@H]1C(=O)O[C@H]1OC(=O)c2ccccc21`: the “activity, negative = inhibition” value was 1.33%.
